Screening results (PubChem)
Compounds with a hit are over-represented: about 3.8% of the library has one in this group of screens.
ADAM17 inh: ADAM17 inhibition, QFRET primary screen; P78536; recombinant ADAM17, EDANS/DABCYL FRET peptide cleavage; inhibition, % at 6.95 µM; actives 0.83% (n = 370,000); AID 720648;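 active = inhibition above the mean of compounds lying between control limits plus 3 SD, set per campaign, cut at about 8.5% in these data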;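 also: 0% = DMSO-only wells as the low control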
FGF22 binding: shifts melting point of recombinant human FGF22; activity (Tm shift, normalised), % at 9.99 µM; actives 1.5% (n = 340,000); recombinant FGF22 thermal shift, SYPRO orange fluorescence; percent of sucrose octasulfate shift, DMSO zero; Q9HCT0; AID 651658;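 active = mean Tm shift, scaled 0 neutral to 100 positive control, at about 1.3% or above, every replicate too, limit read from the data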
Target sequence (Q9HCT0 whole entry, looked up): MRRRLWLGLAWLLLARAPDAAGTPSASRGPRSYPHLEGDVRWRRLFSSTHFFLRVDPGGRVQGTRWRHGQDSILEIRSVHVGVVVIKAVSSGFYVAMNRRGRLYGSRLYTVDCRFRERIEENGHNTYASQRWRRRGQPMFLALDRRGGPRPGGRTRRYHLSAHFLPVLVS
ADAM10 inh: ADAM10 inhibition, QFRET primary screen; O14672; recombinant ADAM10, EDANS/DABCYL FRET peptide cleavage, 3 h; inhibition, % at 7 µM; actives 0.62% (n = 370,000); AID 720582;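 active = inhibition above a per-campaign cutoff equal to the mean of compounds falling between control-based bounds plus 3 SD, cut at about 20% in these data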;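 also: 0% = DMSO wells while the 100% control is not disclosed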
Ecoli rRNA inh: selective bacterial rRNA inhibition in E. coli | E. coli WT GFP vs humanized-ribosome RFP mutants, fluorescence, 24 h; active compounds read low; DMSO median 0, no signal -100 | AID 720706 | GFP signal change (wild-type ribosome), % (test concentration not listed) | actives 1.6% (n = 350,000);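 active = significant combined selectivity score with lowered wild-type GFP, culture density cut under 30%, mutant RFP and density less affected; inactive = any of these conditions unmet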
proKLK7 act: activators of human kallikrein-7 zymogen; actives 0.9% (n = 370,000); activation, % at 7 µM; P49862; AID 652039; purified proKLK7, EDANS-DABCYL substrate fluorescence; 100% is mature enzyme control, 0% vehicle;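 active = activation above the mean of all tested compounds plus 3 SD, computed per campaign excluding outliers beyond control limits, cut at about 13% in these data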
Target sequence (P49862 whole entry, looked up): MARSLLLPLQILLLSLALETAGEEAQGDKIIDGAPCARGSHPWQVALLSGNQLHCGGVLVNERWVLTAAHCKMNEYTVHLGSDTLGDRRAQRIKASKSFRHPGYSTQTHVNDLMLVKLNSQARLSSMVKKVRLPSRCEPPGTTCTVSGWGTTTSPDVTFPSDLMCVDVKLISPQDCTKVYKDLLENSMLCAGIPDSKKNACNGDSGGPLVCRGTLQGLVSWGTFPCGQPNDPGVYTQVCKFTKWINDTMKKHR
ADAM10 confirm: confirmation of inhibitors of human ADAM10; shares compounds with ADAM10 inh; ADAM10 QFRET peptide cleavage, EDANS fluorescence; inhibition, % at 6.95 µM; actives 1% (n = 2,100); AID 743208;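 active = inhibition above about 20% chosen separately for each screening run, limit read from the data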;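 also: 0% = DMSO wells and 100% = marimastat wells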
ADAM17 ctr: inhibits human ADAM17 in ADAM10 exosite counter-screen | ADAM17 QFRET peptide cleavage, EDANS fluorescence | actives 0.5% (n = 2,100) | inhibition, % at 6.95 µM | shares compounds with ADAM10 inh;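 active = mean triplicate inhibition above the solvent-only control wells' mean plus 3 SD, cut at about 12% in these data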;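 also: 0% = DMSO wells and 100% = marimastat wells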
ADAM10 ctr: inhibits human ADAM10 in ADAM17 exosite counter-screen; shares compounds with ADAM17 inh; recombinant ADAM10, EDANS/DABCYL FRET peptide cleavage, 3 h; inhibition, % at 6.95 µM; actives 47% (n = 2,900); AID 743256;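 active = mean inhibition over the triplicate runs exceeds the activity threshold set in the earlier primary screen, cut at about 20% in these data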;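 also: 0% = DMSO wells and 100% = marimastat wells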
ADAM17 confirm: confirmation of inhibitors of human ADAM17; shares compounds with ADAM17 inh; recombinant ADAM17, EDANS/DABCYL QFRET peptide cleavage; inhibition, % at 6.95 µM; actives 65% (n = 2,900); AID 743257;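 active = mean inhibition across replicates above the hit cutoff set in the primary screen, cut at about 8.5% in these data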;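 also: 0% = DMSO wells and 100% = marimastat wells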
The depositor's hits bear a star.

Screening C=CCc1cccc2cc(C(=O)O)c(=O)oc12 returned ADAM17 inh 0, ADAM10 inh 0 and proKLK7 act 0.
`COc1ccc(S(=O)(=O)N(C)C[C@@H]2OCCCC[C@@H](C)Oc3ccc(NS(=O)(=O)c4ccc(F)cc4)cc3C(=O)N([C@H](C)CO)C[C@H]2C)cc1` gave FGF22 binding 0 and Ecoli rRNA inh -1.
`COc1ccc(CCn2c(=N)c(C(=O)NCC3CCCO3)cc3c(=O)n4ccccc4nc32)cc1OC` (stereo unspecified) gave ADAM17 inh -5, FGF22 binding 0, ADAM10 inh -18, Ecoli rRNA inh 10 and proKLK7 act -1.
Screening C=CC[C@H](CC(=O)N(CCO)Cc1ccccc1)C(=O)N[C@@H](COC(=O)[C@@H](CC=C)Cc1ccc(F)cc1)Cc1c[nH]c2ccccc12 returned ADAM17 inh 14*, FGF22 binding 0, ADAM10 inh 37*, Ecoli rRNA inh 13, proKLK7 act 1, ADAM10 confirm 7, ADAM17 ctr 3, ADAM10 ctr 45* and ADAM17 confirm 25*.
For CCN(CC)S(=O)(=O)c1ccc(S(=O)(=O)Nc2ccc3c(c2)oc2ccccc23)cc1 the results were ADAM17 inh 14*, ADAM10 inh 32*, proKLK7 act 1, ADAM10 confirm 9, ADAM17 ctr 3, ADAM10 ctr 47* and ADAM17 confirm 25*.
O=C(CSc1nc(C2CC2)nc2ccccc12)N1CCCCC1 was read as ADAM17 inh -1, FGF22 binding 0, ADAM10 inh -2, Ecoli rRNA inh -19 and proKLK7 act 0.
C[C@H](CO)N1C[C@H](C)[C@@H](CN(C)Cc2cncnc2)Oc2ncc(C#Cc3ccccn3)cc2C1=O was read as FGF22 binding 0 and Ecoli rRNA inh 2.
For CN(C)C(=O)[C@@H]1[C@@H](CO)[C@@H]2Cn3c(ccc(-c4ccccc4F)c3=O)[C@H]1N2C(=O)c1ccccc1 the results were FGF22 binding 0 and Ecoli rRNA inh 1.
`CC(=O)c1cccc(NC(=O)c2ccc3c(c2)CCN3S(=O)(=O)c2ccccc2)c1` gave ADAM17 inh 5, FGF22 binding 0, ADAM10 inh 23*, Ecoli rRNA inh -12, proKLK7 act 0, ADAM10 confirm 4 and ADAM17 ctr 2.
NS(=O)(=O)c1ccc(NC(=O)CSc2ccccc2)cc1 was read as ADAM17 inh -1, FGF22 binding 0, ADAM10 inh -3, Ecoli rRNA inh 3 and proKLK7 act -1.
Screening COc1ccc(C(=O)NC(=S)NNC(=O)[C@H]2C[C@@H]2c2ccccc2)cc1OC returned ADAM17 inh 11*, FGF22 binding 0, ADAM10 inh 32*, proKLK7 act 0, ADAM10 confirm 3, ADAM17 ctr 3, ADAM10 ctr -18 and ADAM17 confirm -1.
CCOCCCn1c(=N)c(S(=O)(=O)c2ccccc2)cc2c(=O)n3cc(C)ccc3nc21 was read as ADAM17 inh -36, FGF22 binding 0, ADAM10 inh -100, Ecoli rRNA inh 2 and proKLK7 act 0.
`O=C(CNc1cccc(C(F)(F)F)c1)N/N=C/c1cn(-c2ccccc2)nc1-c1ccccc1` gave ADAM17 inh 1, FGF22 binding 0, ADAM10 inh -1, Ecoli rRNA inh 6 and proKLK7 act 0.
